# Structures can show the parent of a compound that is named as a salt.
# Tested on: Danio rerio larvae Tg(actc1b:ZsGreen-LC3), 3 dpf
# Test: LC3 puncta relative area vs vehicle, with NH4Cl (autophagic flux) (log2 fold change); higher = more autophagy
# Conditions: 10 µM; treatment time 16 h; NH4Cl: + 100 mM, 4 h
# Description: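 Transgenic Tg(actc1b:ZsGreen-map1lc3) zebrafish larvae (2 dpf) were treated for 16 h with Tocris library compounds at 10 µM (n = 12 larvae per compound). Skeletal-muscle LC3 puncta area relative to body area was measured by high-content confocal imaging before and after 4 h of 100 mM NH4Cl (autophagic flux), normalised to vehicle (DMSO), and reported as log2 fold change.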
row,SMILES,LC3 puncta (log2)
1,Cc1ccc(/C(=C\CN2CCCC2)c2ccccn2)cc1 [trans-Triprolidine hydrochloride],-0.196
2,"c1ccc(CN2CCC3(CCc4ccccc43)CC2)cc1 [L-693,403 maleate]",0.655
3,Brc1c(NC2=NCCN2)ccc2nccnc12,0.713
4,CCN(CC)CCOCCOC(=O)C1(c2ccccc2)CCCC1 [Carbetapentane citrate],0.392
5,CC(C)NC[C@@H](O)COc1cccc2ccccc12 [(R)-(+)-Propranolol hydrochloride],-0.318
6,S=C(S)N1CCCC1 [Pyrrolidinedithiocarbamate ammonium],0.71
7,COc1ccc2[nH]c(I)c(CCNC(C)=O)c2c1 [2-Iodomelatonin],0.706
8,CCN(CC)CCOC(=O)C1(c2ccc([N+](=O)[O-])cc2)CCCC1 [Nitrocaramiphen hydrochloride],0.825
9,NC(N)=NC(N)=Nc1cccc(Cl)c1 [m-Chlorophenylbiguanide hydrochloride],0.782
10,N[C@H](C(=O)O)c1ccc(O)c(C(=O)O)c1 [(S)-3-Carboxy-4-hydroxyphenylglycine],0.54
11,N=C(N)SCCc1c[nH]cn1 [Imetit dihydrobromide],0.713
12,COc1cc2c(CCNC(C)=O)c[nH]c2cc1Cl [6-Chloromelatonin],0.198
13,COc1ccc([C@@H]2Sc3ccccc3N(CCN(C)C)C(=O)[C@@H]2OC(C)=O)cc1 [Diltiazem hydrochloride],0.194
14,C/N=C(/NC#N)NCCSCc1csc(NC(=N)N)n1 [Tiotidine],0.667
15,CC1(C(=O)O)NCCc2cc(O)c(O)cc21 (stereo not given) [Salsolinol-1-carboxylic acid],0.429
16,COc1ccccc1N1CCN(CCCCN2C(=O)c3ccccc3C2=O)CC1 [NAN-190 hydrobromide],0.496
17,CCC1(c2ccccc2)C(=O)NCNC1=O [Primidone],0.792
18,c1ccc(CN(CC2=NCCN2)c2ccccc2)cc1 [Antazoline hydrochloride],0.684
19,O=S(=O)(c1cccc2c(Cl)cccc12)N1CCCNCC1 [ML 9 hydrochloride],0.383
20,CNC(=O)c1cc2c(cn1)[nH]c1ccccc12,0.446

row,SMILES,LC3 puncta (log2)
1,CN(C)CCCn1cc(C2=C(c3c[nH]c4ccccc34)C(=O)NC2=O)c2ccccc21,0.575
2,O=C(OCCN1CCOCC1)C1(c2ccccc2)CCCCC1 [PRE-084 hydrochloride],0.339
3,COc1cc(N)c(Cl)cc1C(=O)OCCCN1CCCCC1,0.449
4,CCCCOc1cc(CC2CNC(=O)N2)ccc1OC (stereo not given),0.0673
5,CC1=C(/C=C/C(C)=C/C=C/C(C)=C/C(=O)O)C(C)(C)CCC1 [Retinoic acid],1.64
6,N[C@H]1CCN(O)C1=O,0.023
7,COc1ccccc1N1CCN(CC(O)COc2cccc3ccccc23)CC1 (stereo not given) [Naftopidil dihydrochloride],0.195
8,O=C(O)CC/C=C\C[C@H]1CO[C@@H](c2ccccc2Cl)O[C@H]1c1ccccc1O,-0.012
9,CC(=O)NCC(=O)N[C@H](CCC(=O)O)C(=O)O [N-Acetylglycyl-D-glutamic acid],0.237
10,O=[N+]([O-])c1cc2nc(O)c(O)nc2cc1[N+](=O)[O-],0.11
11,CN1CCC(=C2c3ccccc3CC(=O)c3sccc32)CC1 [Ketotifen fumarate],0.874
12,NS(=O)(=O)c1cccc2c1c([N+](=O)[O-])cc1nc(O)c(O)nc12,0.16
13,N[C@H](C(=O)O)c1ccc(C(=O)O)c(O)c1 [(S)-4-Carboxy-3-hydroxyphenylglycine],-0.0785
14,CC(C)CC(NC(=O)OCC1c2ccccc2-c2ccccc21)C(=O)O (stereo not given),0.569
15,CN1CCN(C2=Cc3ccccc3Oc3ccc(Cl)cc32)CC1,0.934
16,O=[N+]([O-])c1cccc2cn[nH]c12 [7-Nitroindazole],0.507
17,CC(Cc1ccc(O)c(O)c1)(NN)C(=O)O [(S)-(-)-Carbidopa],0.219
18,c1cc2c(cc1C1CCCCC1)c1c3n2CCNC3CCC1 (stereo not given) [Tetrindole mesylate],0.836
19,CCOC(=O)C1=C[C@]2(CC)CCCN3CCc4c(n1c1ccccc41)[C@@H]32 [Vinpocetine],1
20,CC(C)[N+]1(C)[C@@H]2CC[C@H]1C[C@@H](OC(=O)C(CO)c1ccccc1)C2 (stereo not given in full) [Ipratropium bromide],0.284
